High-throughput results (PubChem BioAssay)
PostGolgi ctrl: growth inhibition of yeast control strain, primary screen, counter-screen for post-Golgi transport modulator project; efflux-deficient yeast background strain, growth absorbance A615, 16 h; inhibition, % at 10 µM; 5% of 98,000 active
hDAT+cocaine: changed hDAT dopamine uptake under cocaine IC80, either direction, primary screen, cocaine antagonist project, cell-based, LLC-PK1 hDAT, [14C]-dopamine uptake, MLSMR. B-score at 10 µM. 1.3% of 110,000 active. LLC-PK1 hDAT cells, [14C]-dopamine uptake with cocaine IC80; actives deviate in either direction. Sodium-dependent dopamine transporter (Homo sapiens), Q01959;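 active means Z score or B-score, a plate-position-corrected score, falls beyond the plate's 99.7% confidence bounds, in either direction; inactive means both scores lie inside the 99.7% bounds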
PostGolgi yeast: phenotypic screen on post-Golgi transport, primary screen | post-Golgi transport phenotypic cell assay | inhibition, % at 10 µM | 0.9% of 98,000 active;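 further: yeast cells grown in 1536-well plates; yeast grown about 18 h at 30C before absorbance read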
Cav32 inh: Cav3.2 calcium influx blockers – cell-based, Fluo-4 calcium fluorescence, FDSS, MLSMR library, primary screen; Voltage-dependent T-type calcium channel subunit alpha-1H (Homo sapiens), O95180; Cav3.2-expressing cells; hits give low values; B-score at 10 µM; 4% of 100,000 active; AID 449739, 2010;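 active means single-dose well whose peak fluorescence ratio is a statistical outlier from its plate by either plate-standardised score or position-corrected B-score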
PLAP act: PLAP enzyme activators, biochemical, luminescence, HTS; Alkaline phosphatase, placental type (Homo sapiens), P05187; purified PLAP enzyme, luminescent substrate read-out; hits give high values; activation fold at 20 µM; 1.2% of 96,000 active; in the data active means activation fold above about 2
Target sequence (P05187 whole entry, looked up): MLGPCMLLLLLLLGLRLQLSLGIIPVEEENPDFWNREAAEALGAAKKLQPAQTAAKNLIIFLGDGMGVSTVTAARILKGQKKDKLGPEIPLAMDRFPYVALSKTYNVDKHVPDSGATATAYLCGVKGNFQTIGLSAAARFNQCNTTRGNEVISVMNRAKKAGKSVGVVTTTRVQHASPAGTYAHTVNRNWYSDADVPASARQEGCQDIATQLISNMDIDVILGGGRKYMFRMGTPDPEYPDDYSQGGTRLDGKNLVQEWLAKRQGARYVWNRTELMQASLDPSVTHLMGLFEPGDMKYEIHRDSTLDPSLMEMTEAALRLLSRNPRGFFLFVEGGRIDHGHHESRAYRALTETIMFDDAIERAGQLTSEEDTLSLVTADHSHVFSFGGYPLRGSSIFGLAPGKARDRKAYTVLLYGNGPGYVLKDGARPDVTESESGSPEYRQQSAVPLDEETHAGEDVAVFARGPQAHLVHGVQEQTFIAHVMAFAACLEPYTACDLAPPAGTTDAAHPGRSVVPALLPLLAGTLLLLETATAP
A number is an active result; i = inactive; nt = no result given. Shown are actives, neighbours in structure and some others; about 9.6% of the full set was active somewhere. Unless noted, no stated cut-off is given here; in the data, active means inhibition above about 30%; inactive means the rest.

SMILES	PostGolgi ctrl	hDAT+cocaine	PostGolgi yeast	Cav32 inh	PLAP act
O=S(=O)(Cc1ccc(Cl)cc1)N1CCN(Cc2ccccc2)CC1	i	i	i	i	i
CCn1nc(NC(=O)c2ccccn2)c2cc3cc(C)ccc3nc21	i	i	i	nt	i
CCCN(CCC)C(=O)CC(c1ccccc1)c1ccc(C)cc1O (stereo not given)	i	i	i	-5.7	i
CN=c1scc(C)n1/N=C/c1ccc(O)c(O)c1O	i	i	i	i	i
CCOC(=O)C1=C(c2ccccc2)OC(N)=C(C#N)C1C1CCCCC1 (stereo not given)	i	-1.65	i	i	i
CCOC(=O)C1C(=O)NC(SC)=C(C#N)C1c1ccccc1F (stereo not given)	i	i	i	-4.9	i
CCSc1ccccc1C(=O)NCc1ccco1	i	i	i	i	i
C=CCn1c(SCC(O)Cn2c3ccccc3c3ccccc32)nnc1-c1ccco1 (stereo not given)	46	i	i	i	i
O=C(NC1CC1)C1=C[C@@H](c2ccc(Br)cc2)C[C@@H](OCc2ccc(CO)cc2)O1	nt	i	nt	i	nt
Cn1c(=O)c2cc(S(=O)(=O)NC(C(=O)Nc3cccnc3)c3ccccc3)ccc2n(C)c1=O (stereo not given)	i	i	i	nt	2.6
O=C(NCc1ccccc1)c1ccc(OC2CSC2)cc1	32	i	i	i	i
Cc1ccc(N(CC(=O)NC2CC3CCC2C3)S(C)(=O)=O)cc1C (stereo not given)	i	i	i	i	i
CCCCc1c(O)nc(SCC(=O)NC(C)(C)C)n(-c2ccccc2C)c1=O	i	i	i	i	i
O=C(CSCc1cnn(-c2ccccc2)c1-n1cccc1)NCCN1CCOCC1	i	i	i	i	i
CC(=NCCCn1ccnc1)c1c(-c2ccccc2)[nH]n(-c2nc3ccccc3s2)c1=O	i	i	i	i	2
O=C(CC1Sc2ncnn2C1=O)Nc1ccc(Br)cc1 (stereo not given)	i	nt	i	i	i
Cc1ccc(-n2ncc3c(=O)n(CC(=O)N4CCCc5ccccc54)cnc32)cc1C	nt	i	nt	i	nt
c1csc(C(c2nnnn2C2CCCC2)N2CCCC3(CCCCC3)C2)c1 (stereo not given)	i	i	i	-5.67	i
CCn1c(SCC(=O)N2CCN(c3ccccc3F)CC2)nnc1-c1ccoc1C	i	2.68	i	i	i
Cc1c(Br)c([N+](=O)[O-])nn1C(C)C(=O)NCc1cccs1 (stereo not given)	i	-9.4	i	i	i
CCN1CCN(C(=S)NCCc2ccccc2)CC1	i	i	i	nt	i
CCN(CC)CCNC(=O)C12CC3CC(C)(CC(C)(C3)C1)C2	i	i	i	i	2.1
CCOC(=O)CSc1nc(N)c(C#N)c(CC(C)C)c1C#N	40	i	i	i	i
COc1ccc(NC(=S)Nc2ccc(Oc3ccccc3)cc2)cc1	i	i	i	i	i
c1ccc(C(c2nnnn2C2CCCC2)N2CCN(c3nc4ccccc4s3)CC2)cc1 (stereo not given)	nt	i	nt	-8.16	nt
SMILES	PostGolgi ctrl	hDAT+cocaine	PostGolgi yeast	Cav32 inh	PLAP act
CCCc1cc(C(N)=O)c(NC(=O)c2ccoc2C)s1	i	i	i	i	i
CCOC(=O)c1ccc(NC(=O)CCOc2ccccc2)cc1	i	i	i	i	i
Cc1ccc(O)c(C(=O)c2cnn(-c3ccccc3)c2)c1	i	i	i	i	i
O=C(CSc1nnc(CN2CCOCC2)n1-c1ccccc1)N1CCc2ccccc21	i	i	i	i	i
CCNc1cccc2c1C(=O)N(C)C2=O	i	i	i	-4.1	i
Cc1cc(-c2nc3c4c5c(sc4[nH]c(=O)n3n2)CCC5)c(C)o1	31	i	i	i	i
O=C(c1ccccc1CCc1ccccc1)N1CCOCC1	i	-6.8	i	i	i
O=C(N/N=C\c1cn(-c2ccccc2)nc1-c1ccccc1)c1ccc2c(c1)OCO2	34	i	i	i	i
COc1ccc(S(=O)(=O)N2CCCC(C(=O)Nc3ccc(OC)c(OC)c3)C2)cc1 (stereo not given)	39	i	i	i	i
CC(C)(C)C(=O)/C=C(N)/C=C/c1ccccc1	33	i	i	i	i
NC(=O)CC(NC(=O)c1ccccc1)C(=O)O (stereo not given)	nt	i	nt	i	nt
Cc1ccc(S(=O)(=O)c2nc(Nc3nccs3)sc2Cl)cc1	52	i	i	i	i
COCc1nc2ccccc2n1Cc1ccc(Br)cc1	36	i	i	i	i
Cc1cc(C)n2nc(SCC(=O)N(C)c3ccccc3)nc2n1	i	i	i	i	i
CCCN1Cc2cccc(C(=O)Nc3ccc4c(c3)OCCO4)c2C1=O	36	i	i	i	i
O=C(NCCO)c1ccccc1O	i	-9.9	i	i	i
O=C(Nc1ccccc1Cl)c1cc(S(=O)(=O)N2CCOCC2)cs1	31	i	i	i	i
COc1cc2oc3ccccc3c2cc1N(CC(=O)N1CCCCC1)S(=O)(=O)c1ccc(C)cc1	43	i	i	i	i
CC(=O)C1=C(O)C(=O)N(CCNCCO)C1c1ccccc1 (stereo not given)	i	i	i	i	i
CCn1c(CNc2ccc(F)cc2)nnc1SCC(=O)N1CCCc2ccccc21	i	i	i	i	i
CCN1CCN(Cc2nc3c(c(=O)n(C)c(=O)n3C)n2CCc2ccccc2)CC1	nt	-3	nt	i	nt
Cc1ccc2c(c1)N(CC(=O)NC1CCCc3ccccc31)C(=O)CO2 (stereo not given)	34	i	i	i	i
COc1cc2oc3ccccc3c2cc1N(CC(=O)N(C)C)S(=O)(=O)c1ccccc1	i	i	i	i	i
CN=C1CC(SC)=C1c1ccc(C)cc1	nt	i	nt	i	nt
O=C(CC(=O)c1ccccc1O)c1cccc(F)c1	38	i	i	i	i
Fc1ccc(NC(=S)Nc2ccc(F)c(Cl)c2)cc1Cl	65	i	72	-4.1	i
CCn1nc(C(=O)Nc2ccccc2C)c(Cl)c1Cl	i	nt	i	i	i
Oc1ccc(-c2csc(-c3ccccc3)n2)cc1O	59.0	i	i	nt	i
Cc1nnc(SCC(=O)Nc2ccccc2)[nH]c1=O	i	i	i	i	i
